According to the supplement of paper PMC7595190:
Values without a mark were called inactive.

Experiments:
CMK = experiment: CellTox Green cytotoxicity fluorescence relative to DMSO vehicle (fold of vehicle RFU); higher = more cell death (loss of membrane integrity), active = 2 or more
In short: (§1)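 Cytotoxicity values reflect loss of membrane integrity and are fluorescence expressed as fold of the DMSO vehicle. MV4-11, CMK and Kasumi-1 cells were seeded at 4.0 × 10^4 cells per well with CellTox Green reagent and treated with single Selleckchem apoptosis library compounds at final 0.01, 0.1 and 1 µM, with 0.1% DMSO as vehicle. Plates were held at 37 °C, 5% CO2 and read at 24, 48 and 72 h.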

Kasumi-1 = experiment: as above
In short: as §1

| Structure (SMILES) | CellTox Green cytotoxicity fluorescence (CMK; 0.01 µM, 24 h) | CellTox Green cytotoxicity fluorescence (CMK; 0.01 µM, 48 h) | CellTox Green cytotoxicity fluorescence (CMK; 0.01 µM, 72 h) | CellTox Green cytotoxicity fluorescence (CMK; 0.1 µM, 24 h) | CellTox Green cytotoxicity fluorescence (CMK; 0.1 µM, 48 h) | CellTox Green cytotoxicity fluorescence (CMK; 0.1 µM, 72 h) | CellTox Green cytotoxicity fluorescence (CMK; 1 µM, 24 h) | CellTox Green cytotoxicity fluorescence (CMK; 1 µM, 48 h) | CellTox Green cytotoxicity fluorescence (CMK; 1 µM, 72 h) | CellTox Green cytotoxicity fluorescence (Kasumi-1; 0.01 µM, 24 h) | CellTox Green cytotoxicity fluorescence (Kasumi-1; 0.01 µM, 48 h) | CellTox Green cytotoxicity fluorescence (Kasumi-1; 0.01 µM, 72 h) | CellTox Green cytotoxicity fluorescence (Kasumi-1; 0.1 µM, 24 h) | CellTox Green cytotoxicity fluorescence (Kasumi-1; 0.1 µM, 48 h) | CellTox Green cytotoxicity fluorescence (Kasumi-1; 0.1 µM, 72 h) | CellTox Green cytotoxicity fluorescence (Kasumi-1; 1 µM, 24 h) | CellTox Green cytotoxicity fluorescence (Kasumi-1; 1 µM, 48 h) | CellTox Green cytotoxicity fluorescence (Kasumi-1; 1 µM, 72 h) |
| --- | --- | --- | --- | --- | --- | --- | --- | --- | --- | --- | --- | --- | --- | --- | --- | --- | --- | --- |
| CC[C@H](C)[C@@H]([C@@H](CC(=O)N1CCC[C@H]1[C@H](OC)[C@@H](C)C(=O)N[C@H](C)[C@@H](O)c1ccccc1)OC)N(C)C(=O)[C@@H](NC(=O)[C@@H](NC)C(C)C)C(C)C [Monomethyl auristatin E] | 1.24 | 1.82 | 1.43 | 1.52 | 2.24 (active) | 1.56 | 1.97 | 2.64 (active) | 1.78 | 1.06 | 1.27 | 1.44 | 1.17 | 1.42 | 1.53 | 1.31 | 1.56 | 1.62 |
| Cc1cc2c(C(C)C)c(O)c(O)c(C=O)c2c(O)c1-c1c(C)cc2c(C(C)C)c(O)c(O)c(C=O)c2c1O | 0.986 | 0.967 | 0.952 | 0.998 | 0.982 | 0.961 | 0.986 | 0.979 | 0.85 | 0.96 | 0.957 | 0.955 | 0.99 | 0.973 | 0.975 | 0.98 | 0.966 | 0.978 |
| COc1ccc2c(c1)/C(=C/c1cnc[nH]1)C(=O)N2 | 0.911 | 0.923 | 1.04 | 0.922 | 0.924 | 1.05 | 0.934 | 0.914 | 0.881 | 0.934 | 0.941 | 0.971 | 0.976 | 0.981 | 0.966 | 0.881 | 0.948 | 0.963 |
| CN[C@@H]1C[C@H]2O[C@@](C)([C@@H]1OC)n1c3ccccc3c3c4c(c5c6ccccc6n2c5c31)C(=O)NC4 [Staurosporine] | 0.96 | 0.998 | 1.07 | 1.01 | 1.29 | 1.4 | 1.1 | 1.45 | 1.29 | 0.984 | 1.18 | 1.24 | 1.08 | 1.54 | 1.74 | 1.67 | 2.08 (active) | 2.12 (active) |
| COc1cc([C@@H]2c3cc4c(cc3[C@H](O)[C@H]3COC(=O)[C@@H]23)OCO4)cc(OC)c1OC [Picropodophyllin] | 0.955 | 0.958 | 0.973 | 1.06 | 1.23 | 1.08 | 1.34 | 2.12 (active) | 1.58 | 0.945 | 0.978 | 0.997 | 0.993 | 0.999 | 1.06 | 1.16 | 1.35 | 1.48 |
| Cn1c(COP(=O)(NCCBr)NCCBr)cnc1[N+](=O)[O-] | 0.974 | 0.98 | 0.991 | 0.972 | 0.996 | 1.07 | 0.975 | 1.24 | 1.89 | 1.03 | 0.968 | 0.958 | 0.962 | 0.956 | 0.952 | 0.977 | 0.974 | 0.977 |
| CC1=C(O)C(=O)C=C2C1=CC=C1[C@@]2(C)CC[C@@]2(C)[C@@H]3C[C@](C)(C(=O)O)CC[C@]3(C)CC[C@]12C [Celastrol] | 0.959 | 0.961 | 0.98 | 0.946 | 0.94 | 0.932 | 2.38 (active) | 3.09 (active) | 2.25 (active) | 0.916 | 0.923 | 0.903 | 0.954 | 0.962 | 0.952 | 1.23 | 1.43 | 1.47 |
| O=C(O)C(=O)c1cn(Cc2ccccc2)c2ccc(-c3ccc(OC(F)(F)F)cc3)cc12 [Tiplaxtinin] | 1.02 | 1.01 | 1 | 1.01 | 1.02 | 0.987 | 0.968 | 0.972 | 0.943 | 1.02 | 1.01 | 1.03 | 1.02 | 1.02 | 1.03 | 0.968 | 0.983 | 0.973 |
| COc1cc(C)[nH]c(=O)c1CNC(=O)c1c(C)n([C@H](C)C2CCOCC2)c2ccccc12 | 0.942 | 0.948 | 0.965 | 0.936 | 0.944 | 0.919 | 0.949 | 0.973 | 0.965 | 0.935 | 0.952 | 0.966 | 0.97 | 0.948 | 0.954 | 1.03 | 0.982 | 0.976 |
| O=c1[nH]c2ccccc2n1C1CCN(Cc2ccc(-c3[nH]c4cc5ncnc5cc4nc3-c3ccccc3)cc2)CC1 | 1.02 | 0.991 | 0.913 | 0.983 | 0.97 | 0.906 | 0.966 | 0.967 | 0.949 | 0.972 | 0.961 | 0.96 | 0.969 | 0.99 | 0.958 | 1.08 | 1.29 | 1.35 |
